Marburg entry inh – blocks Marburg virus binding to or entry into cells. Potency, µM (titrated, usually from 37.8 µM), for inactives: top-dose activity change, negative = inhibition, actives largely listed as inhibitors. Marburg virus pseudotyped entry inhibition, cell reporter. AID 540276. actives 1.8% (n = 300,000); calls by dose curve; tested in HEK293 cells
Vaccinia Venus – vaccinia inhibition (Venus reporter) | actives 0.46% (n = 330,000) | Vaccinia virus Venus reporter expression, fluorescence | Potency, µM (doses to about 36.5 µM), without a hit: at the top dose activity change, negative = inhibition, actives largely listed as inhibitors; calls by dose curve; tested in A549 cells; further: nearly all actives have a fitted effect of over 30% in size
HCV inhibitor – blocks hepatitis C virus; Huh7.5.1 HCVcc-Cre infection, luciferase reporter, 44 h; Potency, µM (doses to about 41.8 µM), for inactives: at the top dose activity change, negative = inhibition, usual class: inhibitors; actives 3.4% (n = 340,000); AID 651820; active means well fitted inhibition curve with a large enough effect; inconclusive means small, poorly fitted or top-dose-only effect, or another doubt; inactive means no such curve, though single readings can be large or run the other way
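Cells seeded at 1,000/well and cultured 4 h, then compounds added followed by HCVcc-Cre virus (~0.5 moi). After 44 h further culture, luciferase substrate was added, plates held 15 min at room temperature, and luminescence read for 15 sec.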
LASV entry inh – inhibitors of Lassa virus binding or cell entry; Lassa virus pseudotype entry inhibition, cell reporter; Potency, µM (titrated, usually from 37.9 µM), for inactives: at the highest dose activity change, negative = inhibition, actives largely listed as inhibitors; actives 1.2% (n = 300,000); calls by dose curve; tested in HEK293 cells; further: nearly all actives have a fitted effect of over 50% in size
VACV mCherry inh – inhibitors of vaccinia virus infection (mCherry reporter signal); Potency, µM (top dose mostly 36.5 µM), without a hit: at the top dose activity change, negative = inhibition, most hits filed as inhibitors; Vaccinia virus mCherry reporter infection, fluorescence; actives 0.63% (n = 310,000); AID 720579; calls by dose curve; tested in A549 cells; further: nearly all actives have a fitted effect of over 35% in size
The depositor's hits bear a star; i = inactive; ? = inconclusive; · = no result given; [ ] = dose if it differs, or a comment. In the library only some 4.6% were active in any assay of this set; here they are far more common. On the % scale 0 is the no-effect control and ±100 the full control effect; potency means the concentration at half of the fitted maximal effect.

SMILES	Marburg entry inh	Vaccinia Venus	HCV inhibitor	LASV entry inh	VACV mCherry inh
CC(C)C1=C2OC(N)=C(C#N)C(C#N)=C2[C@H](C)CC1	-1.3%	·	·	·	·
Cc1nnnn1/C(=C\c1ccccc1)C(=O)OCC(=O)Nc1ccc(Cl)cc1F	?	?	?	20µM*	-22.7%
COc1ccc(NC(=O)N2CCCc3ccccc32)c(OC)c1	14.4%[46.1 µM]	-13.8%	-6.0%	?	?
CC(=O)Nc1ccc(C(=O)OCC(=O)c2cccc([N+](=O)[O-])c2)cc1	14.2%	-15.0%	-1.3%	-7.8%	-5.7%
CCOC(=O)c1sc(NC(=O)CN2C(=O)NC3(CC(C)CC(C)(C)C3)C2=O)cc1C (stereo unspecified)	?	?	11.2µM*	-10.3%[46.1 µM]	?
CCc1ccc(N=c2c([N+](=O)[O-])nn(-c3ccc4c(c3)OCCO4)n2O)cc1	23.1%[46.1 µM]	-6.7%	-10.0%	4.3%	-13.4%
C[C@H](CO)N1C[C@H](C)[C@@H](CN(C)Cc2ccccc2)Oc2c(NC(=O)c3ccncc3)cccc2C1=O	·	-17.3%	?	·	i
Cc1cc(O)cc(O)c1/C=N/NC(=O)c1ccc2c(c1)OCCO2	·	?	·	·	2µM*
O=C(COc1ccc(C(=O)c2ccccc2)cc1)NC1CCCCC1	?	-7.0%	21.7%	3.0%	i
C=CCn1c2ccccc2c(=O)c2cc(C#Cc3ccccn3)ccc21	·	-13.1%	12.6µM*	·	i
C/C=C(/C)C(=O)O[C@H]1C(C)=C2[C@H]([C@@H]1OC(=O)CCCCCCC)[C@@](C)(OC(C)=O)C[C@H](OC(=O)CCC)[C@@]1(O)[C@H]2OC(=O)[C@@]1(C)O	0.146µM*	-11.9%[20.9 µM]	·	0.326µM*	-2.0%[20.9 µM]
CC(=O)N(CCCc1ccc(C(C)(C)C)cc1)CCCN(C)C	?	-8.0%	7.94µM*	-6.8%	i
Cc1ccc(S(=O)(=O)NCCc2nnc3ccc(SCc4ccccc4C)nn23)cc1	·	-15.0%	·	-13.9%[46.1 µM]	-16.8%
COC(=O)NC(c1ccccc1)c1c[nH]c2ccc(OC)cc12 (stereo unspecified)	0.0%[14.2 µM]	·	·	·	·
C(=C\c1c[nH]c2ccccc12)/c1ccc2ccccc2n1	·	-10.3%	·	·	?
COc1cccc(N2CCc3c(C)nc4ccc(Cl)cc4c32)c1	11.2µM*	?	?	?	-17.5%
COc1cc2nc(N(C)C)c(CNC3CCOC(C)(C)C3)cc2c(OC)c1OC (stereo unspecified)	·	12.9%	·	·	-3.8%
CC1(C)CC(NC(=O)COc2ccc(Br)cc2Cl)CC(C)(C)N1	·	·	25.1µM*	·	·
CCCn1cc(S(=O)(=O)c2cc(C)ccc2C)c(=O)c2cc(F)c(N3CCCCCC3)cc21	·	?	·	-17.5%[46.1 µM]	?
CCOc1ccc(CCNC(=O)Cn2nnc(-c3ccc(OC)c(OC)c3)n2)cc1OCC	-4.7%[46.1 µM]	-11.4%	·	-29.4%[46.1 µM]	-12.1%
CC(C)(C)NC(=O)CN1CCN(C(=O)CCl)CC1	?	2.51µM*	-25.7%	?	?
Oc1ccc(Cl)cc1-c1cc(-c2cccc(Br)c2)n[nH]1	?	·	11.2µM*	?	·
COC(=O)c1ccccc1NC(=O)CCC(=O)N1CC(C)Sc2ccccc21 (stereo unspecified)	·	-7.4%	·	21.3%[46.1 µM]	-7.2%
Cc1ccc(NS(=O)(=O)c2cc(NC(=O)c3ccc4c(c3)NC(=O)CS4)ccc2C)c(C)c1	10µM*	-11.9%	11.2µM*	?	i
C/C(=N\Nc1cc(N2CCOCC2)nc(C)n1)c1cccc([N+](=O)[O-])c1	·	·	11.2µM*	·	·
SMILES	Marburg entry inh	Vaccinia Venus	HCV inhibitor	LASV entry inh	VACV mCherry inh
COc1cccc(C(=O)COc2cccc(NC(=O)c3cccc([N+](=O)[O-])c3)c2)c1	?	?	8.91µM*	?	·
Oc1ccc(Cl)cc1-c1cc(-c2ccccc2Cl)[nH]n1	-0.9%	·	12.6µM*	-3.8%	·
CN1CCC(N(C)S(=O)(=O)c2ccc(NC(=O)COc3ccc(F)cc3)cc2)CC1	?	-14.5%	-8.7%	5.0%	-7.5%
O=S(=O)(Nc1ccc2nc(-c3ccc(F)cc3)oc2c1)c1ccccc1	-2.9%[46.1 µM]	4.9%	·	-0.4%[46.1 µM]	0.0%
COc1ccc(C(=O)/C(C#N)=N/Nc2cccc([N+](=O)[O-])c2)cc1	14.6µM*	·	11.2µM*	10.3µM*	·
Cc1ccc2c(c1)N(C(=O)Nc1cccc(C)c1C)CCO2	·	-15.2%	·	-15.6%[46.1 µM]	-18.6%
COc1cc(/C=C2\SC(=Nc3ccccc3OC)NC2=O)ccc1O	?	3.5%	-24.5%	?	?
COc1ccccc1Nc1c2c(nc3ccc(NC(=O)c4cccc(F)c4)cc13)CCCC2	?	?	·	?	11.2µM*
COc1ccc(C(=O)NCC2Cc3cccc(-c4ccc(S(C)(=O)=O)cc4)c3O2)c(OC)n1 (stereo unspecified)	·	-0.6%	·	·	-8.2%
CCN(CC)c1ccc(C2Nc3cccc4cccc(c34)N2)c(O)c1	?	·	11.2µM*	-2.4%	·
O=C(CSc1ncnc2c1cnn2-c1ccc(F)cc1)NC1CCCC1	?	-9.2%	6.31µM*	?	-11.5%
COc1cc(C2C(C#N)=C(N)Oc3c2ccc2ccccc32)ccc1OCC(=O)Nc1cccc(C)c1 (stereo unspecified)	?	?	?	10µM*	-20.2%
CC(=O)N(Cc1cccnc1)c1nc2c(C)cc(C)cc2s1	·	-3.1%	·	1.4%[46.1 µM]	-11.4%
COc1ccc(CN2CCCC(C(=O)c3cccc(OC(C)C)c3)C2)cc1Cn1cccn1 (stereo unspecified)	·	·	11.2µM*	·	·
CC(=O)N1CCC[C@H]1C(=O)NCC1Cc2cc(C)cc(-c3ccc(Cl)cc3)c2O1 (stereo partly specified)	·	-10.0%	·	·	-17.2%
C/C(=C\c1ccco1)CN1CCOc2ccc(C(C)(O)COc3ccccc3)cc2C1 (stereo unspecified)	·	4.6%	·	·	-10.6%
O=C(CCc1ccccc1)N/N=C\c1cc2c(cc1Br)OCO2	-19.0%	-11.9%	-13.7%	?	-15.6%
COc1cccc(Nc2nc(-c3ccccc3)c3cc(C)ccc3n2)c1	·	-7.3%	·	17.3%[46.1 µM]	-10.9%
COc1ccc(CCn2c(=S)[nH]c(=O)c3nccnc32)cc1OC	·	-20.4%	·	·	i
C=CC(=O)Nc1cccc(Nc2nc(N[C@H]3CC[C@H](N(C)C)CC3)nc3c2ncn3C(C)C)c1	·	1µM*	?	·	?
Cc1cc(C)n2nc(C)c(-c3ccc(Cl)cc3)c2n1	·	·	11.2µM*	·	·
CCN1CCN(c2cc(C)c3cc(NC(=O)/C=C/c4cccc(Cl)c4)ccc3n2)CC1	5.62µM*	?	·	0.8%[46.1 µM]	11.2µM*
COc1cc(C(=S)N2CCOCC2)cc(OC)c1OC(=O)c1ccccc1[N+](=O)[O-]	14.0%[46.1 µM]	-24.0%	15.8µM*	?	i
CCOC(=O)c1c(C)[nH]c(C(=O)C(C)Sc2ccc(Cl)cc2)c1C (stereo unspecified)	?	7.08µM*	?	?	-12.4%[1.46 µM]
CCOc1cc(CNCCO)cc(Br)c1OCc1ccccc1Cl	15.8µM*	10µM*	8.91µM*	?	-9.3%[1.46 µM]
NC(Cc1ccc(Cl)cc1)c1csc(Nc2ncccn2)n1 (stereo unspecified)	·	7.94µM*	·	·	10µM*
CC(=O)c1cccc(NC(=O)CSc2nnc(C(C)N(C)C)n2-c2ccc(F)cc2)c1 (stereo unspecified)	-22.9%[46.1 µM]	-12.2%	8.0%	-2.7%[46.1 µM]	-23.4%
CC(C)(C)C(=O)N1CCN(c2ccc(NC(=O)c3ccc([N+](=O)[O-])o3)cc2)CC1	?	?	?	?	11.2µM*

Compound activity deposited in PubChem by National Center for Advancing Translational Sciences (NCATS).
